# Assay results published in PubChem BioAssay AID2380 (Sanford-Burnham Center for Chemical Genomics, 2010).
# The whole screen tested about 330,000 compounds, of which about 960 (0.29%) were called active.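 The calls were made as follows: active = compounds whose signal lies at least 3.5 SD above the mean of all wells on their plate; inactive = the rest.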 For the sample, actives were picked, then their nearest neighbours and some compounds at random.
# Test: inducers of MIN6 beta-cell proliferation, primary screen, ATP luminescence, uHTS (AID 2380);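 also: 0% = DMSO-treated cells in low-serum medium and 100% = 10% serum control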
# Conditions: MIN6 cells proliferation, ATPlite luminescence, 48 h, at 10 µM, hits give high values
row,Structure (SMILES),proliferation
1,CC(=O)c1ccc(OC(NC(=O)Cc2ccccc2)C(Cl)(Cl)Cl)cc1 (stereo not given),-1.48% (inactive)
2,CCOc1cccc(=NC2CCCCC2)c2c(C)[nH]c(C)c12,-3.34% (inactive)
3,COc1ccc(C(=O)CC2C(=O)N(C)C(=O)N(C)C2=O)cc1,-0.73% (inactive)
4,c1ccc(CCNC2CCCCCC2)cc1,1.52% (inactive)
5,c1cc2c(cc1CCNC1CCCCCC1)OCO2,8.35% (active)
6,COc1ccc(CNCCc2ccc3c(c2)OCO3)c(OC)c1OC,5.73% (inactive)
7,Cc1cc(OCc2cc(C(=O)O)oc2C)c2c3c(c(=O)oc2c1)CCCC3,-3.8% (inactive)
8,O=C(N/N=C/c1c(O)n(C2CC2)c(=S)[nH]c1=O)c1ccccc1,-1.64% (inactive)
9,CC1(C)Cc2c(C#N)c(N3CCNCC3)nc(-c3ccco3)c2CS1,-3.88% (inactive)
10,COC(=O)COc1cc(C)cc2oc(=O)c3c(c12)CCCC3,5.08% (active)
11,O=C(N/N=C/c1c(O)n(Cc2ccccc2)c(=O)[nH]c1=O)c1ccccc1,5.26% (active)
12,COc1cc(OC)cc(C2(C#N)CCN(C)CC2)c1,-0.56% (inactive)
13,CCC1(C)CC(CCNCc2ccc(N(C)C)cc2)(c2ccc(F)cc2)CCO1 (stereo not given),-4.45% (inactive)
14,O=c1[nH]c(=O)n(Cc2ccccc2)c(O)c1/C=N/Nc1c(F)c(F)c(F)c(F)c1F,1.39% (inactive)
15,COC(=O)C1=C(c2ccc(Cl)c(C(F)(F)F)c2)C[C@@H]2CC[C@H]1N2C(=O)NC(C)C,"-1.97% [100% = growth in 10% serum, cells starved in 0.2% serum] (inactive)"
